The campaign covered roughly 31,000 sequences. About 1,400 (4.5%) were called active. This is one part of a sample in which actives are shown more often than they occur. A number with no mark means an inactive call.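 Rule for the calls: active = median seed-adjusted z-score above 1 or below -1; inactive = the rest.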
Assay: Novel Modifiers of Survival Motor Neuron (SMN) Protein: Gene Identification via Genome-wide siRNA Screen;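 note: luminescence tracks full-length SMN protein made from the SMN2 reporter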
Settings: HEK293T SMN2-luciferase reporter, siRNA knockdown, 72 h; actives lie on both sides
How it was run: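 siRNA screen, 10418 genes ×3 siRNAs; 1 pmol/well, lipid reverse transfection into HEK293T SMN2-luc reporter line. 72 h, 37 °C, 5% CO2; ONE-Glo readout. Data: neg-ctrl normalized, log10, MAD; hit = MAD >1.0 or < -1.0.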

Sequence	median seed-adjusted z-score
GAUGAUUACCUGCAGAGCATT against MYD88	-0.365
GAAAGAUCCCUAUGGAAAATT against CAMK2G	-0.107
GGGUAGGUGAUAUCCAUAUTT against ZBTB5	0.314
CAGAGUAUGUAAAUAGACATT against CAPRIN1	1.36 (active)
GACUUGUGAUACAAGCGUATT against RAD23B	0.639
CGCACAGUGCCUAACCCUATT against RAB26	0.171
CGUACAUCCAGUGACCCUATT against MTMR4	-0.735
GAGUCUGUUUUACGACAAATT against TMPRSS11D	-0.0643
CAGACAAAUUUUAACCACATT against SLC17A8	-0.332
GCAAAUCUAUUUUCGGAAATT against AGTPBP1	-0.201
GACAUAUGCAAGAACUAUATT against PSAP	0.107
GAGCUUAGUGAUAAUAUAATT against ANP32E	-0.0648
GGAGGUACGUGGAAAAGCATT against ORC3L	-0.254
CAAGUACCCUGAUAGAGUUTT against ABHD4	-0.054
GCAACAAGACGGAAUUGGATT against SFRS3	2.74 (active)
GACUCAAUGGUUUGCAUUATT against CTDP1	-2.29 (active)
GGAGCGGUUCAGAUCAAUATT against RAB39	-0.408
UGGUGUACACUGUUACUCATT against LOC158381	0
CAUCAUUACCAGAGCUACATT against RLN1	0.0637
CAUACGAGGUAUUAUCAAATT against DNAJB7	0.684
CCAAAGAACUUAAGGAUUUTT against NEURL2	1.39 (active)
AGACCAACCCUGGUACUUUTT against SRMS	-1.58 (active)

Sequence	median seed-adjusted z-score
GCUUUUGCAUGGAUGUGCATT against ELTD1	0.387
GAGAGAAAAGGGUCACAAATT against GPR61	0
CCACACUUUUGGUCUUUAATT against PGDS	0.02
CUGUUUGGUUUAUUCGAUUTT against ZW10	0.199
ACCUGACCGUGUCGCUAUATT against DHRSX	-0.686
CUUCUGAACUCGGUCCUCATT against SLC5A5	1.01 (active)
GAAAAUUGCUCACUUUGAUTT against DAPK2	0.268
GGAAAAAUAUCCAGCAAAATT against UBE2E2	-1.77 (active)
CACUGACUCGGAAACUGCATT against IGF2BP3	-0.636
CUAAUGAGUUUGUCUAAUATT against PKDREJ	0.376
GGCAGAUGAUGGUAUCACATT against CNGA4	0.125
CCAUGUUCAUCAAAACUCUTT against ARHGAP1	-1.14 (active)
ACAUGUUUUUAGAAUUGCUTT against TST	0
GUGGGAAAGUCUAUGGAAATT against KLF9	0.767
GGACAUUGGACUAACCCAATT against EFHB	0.675
ACAACUUCCUGGUCGCUGATT against GPR62	0.0306
GAAACUUCCUAAGUCGAAATT against FAM57A	0.0434
CCAUGCUCGUGGUGCACAATT against B3GNT7	-1.05 (active)
GGAUUCAUCCUUACCCUCATT against PPP2R4	0.318
GCACUUGUAUAAUCAGACUTT against MRLC2	-0.492
CUUUAACUGGGAUCACUGUTT against FOLR3	0
CGUCCAAGAUCGAACCCAUTT against HIRA	0.286

Sequence	median seed-adjusted z-score
CGAGUUAGCAAGUUCAGCATT against CTRL	0.0758
UGGGAAUGGUAGAAACAAATT against PPIL1	0.166
CACUGUUUAUGUAUAUGGATT against RHOT1	-0.189
CGCUUAACAUUGGAGUUCATT against ATG7	-0.328
GGACCCUACCAGAACUACATT against SEMA6D	0.0624
GACUAUAACUUCCCGAAAATT against SYT11	0.29
GCUCGUAGUUGGGAUAACATT against FRAP1	-1.02 (active)
UACCUGUGGUCAUUCCUUATT against HHATL	0.497
CGGCUUUUAUGGACGAGUUTT against STX3	0.686
GGUGAGAUGUGGUCUAUAUTT against HES7	-0.286
CAGUGACUAUGAGAGUGUATT against SCARB2	-0.244
GCCUCUAAGUCUCGAGGAATT against TRPM3	-0.633
CCAAGAAACUGCGAGACAATT against CNGA2	-0.0447
GUUACGCCCUGAUUCUAAATT against MAT2A	-1.9 (active)
ACCGUAUUCCUAUAUCUCATT against FOXA3	0.128
CCGGUCAACUGUUACGUAUTT against GJA5	0.707
CAGUGCAACCUGGAGAGAATT against NRBP2	0.093
GGCUGAUAAAAAUCCACGATT against RICS	0.665
GAUGAUCUGUGAGACCAAATT against BOC	-0.0192
GCCUUUGACCUGUCAGUGUTT against ASMT	-0.322
GCACAUCAAGUUCUAUACATT against SLCO2A1	-0.0778
CGGAGAAGAUGUUCGCCGATT against SIL1	0.0292

Sequence	median seed-adjusted z-score
GCUCUACUAUUUCUACGAUTT against SPPL2B	0.0324
UCAGCUUCAGCUUAACUGATT against TUBA1B	0.0888
CCGCUGAACCUGUUGAAGATT against SGMS2	-0.492
CACUGAGAAUGCAUCCAAATT against CYP4B1	-0.663
ACCCAGAUAUGGAUCUGCATT against TTLL10	0.211
CAUUGGUUUUGAUGAGUAUTT against SNRPE	-2.77 (active)
GAACCUUCGGGAGAACCUUTT against FKBPL	-1.11 (active)
CGAUGAACGAGUACAUUGATT against GRIA2	-1.02 (active)
GGGUCACACUAUUUCGUGUTT against ARIH1	-0.443
UCAUCGGCGUGAUCGUGUATT against CACNG8	0.214
GGUUCUCUUGCAUUACUUUTT against GLP2R	0.492
UCCCAGCACUUAUAGCCUATT against ANKRA2	1.26 (active)
GCUUCCCGAUUAACUGAAATT against MECP2	-0.332
GCAAAGCUCUAAAGCCCAATT against TXNDC12	-0.154
GAAUGCAGGGAGAAACUUATT against TRIM64	-0.024
GCAUGGUCUUUCUACUUGUTT against TUBB2A	1.03 (active)
CCCACUACAGAAGACUUAUTT against SLC4A1	-0.861
CAACUAGUGCAACCAGUAATT against ZNF207	-3.1 (active)
GGUUGCCCAUCUUACUCUATT against ZNF470	-1.26 (active)
CGGUUGUUAUGACAAUGGATT against FN1	-0.312
GGACAGCUAUGACUCGGAUTT against DOC2A	0.299
GGAAUUUACAUGGUCUAUUTT against PHF6	-0.268

Sequence	median seed-adjusted z-score
CCAUGCCCUAUGUUAAGAATT against RRM2B	-0.128
CAGGUCAAGUGUUACCGAUTT against ZCCHC13	-0.297
ACAUCUCCGAAAUCGCCUATT against SLC2A8	-0.105
CUAGGAGUCAAAGAAAAUATT against RNPS1	0
GUAUCUAACUUAUCUACUATT against HTR5A	-0.0687
GGUUCACGGCUAAAGCAAUTT against DGCR8	-0.266
GCACCUAUCUUGACCUGCUTT against CTSC	0
CGCGGUGCAUAUGAAGAUATT against PIGM	1.36 (active)
CGAUGCCUGUUAUAAAUUATT against RCAN3	0.544
CGCACGCUCUUCAAAUUCUTT against ADRA2A	-0.65
CGGUCUCACCUGCACCAAATT against SSPO	0.397
GGGUUAGUGGAGACCUUUATT against ATPAF1	0.393
CAGUUGAUUUAAGAGGUAATT against PRPF4B	-2.29 (active)
GCUUUAUAAGUGUAGCGAATT against ZNF749	0.911
GCGUCAUGAUGUUCACCUATT against ITGB5	-0.00882
GCAUCAAGAUUUUCCGCUUTT against SLC26A2	-1.25 (active)
CUGUUUGACUUCAUCGAGATT against COPG	0.175
GAAGUCACGUCACUACUUATT against ZNF644	0.389
GCAUGCCCAUGAACAAAAATT against B3GNT1	0.0931
CCUUGAUAGUGGUCGGGAATT against OSBPL3	0.0159

From PubChem BioAssay AID1347426 (Functional Genomics Laboratory (NCATS/FGL), 2020)
